Assay results as given in PMC7862700, “An all-to-all approach to the identification of sequence-specific readers for epigenetic DNA modifications on cytosine”.

How the values were obtained:
Experiment in all cases: DAPPL (digital affinity profiling via proximity ligation, sequencing); 10 mM Tris-HCl pH 7.5, 50 mM NaCl, 1 mM DTT, 4% glycerol, room temperature, 30 min; GST-TFs on glutathione beads, 16-mer random dsDNA library, 0.1% formaldehyde crosslink after washing; high values mean tight binding
Settings in all cases: protein: recombinant; tags: N-terminal GST; dsDNA, one strand shown
FLI1 = biological target: T1, FLI1 (Homo sapiens, UniProt Q01543 1-452)
T1 sequence: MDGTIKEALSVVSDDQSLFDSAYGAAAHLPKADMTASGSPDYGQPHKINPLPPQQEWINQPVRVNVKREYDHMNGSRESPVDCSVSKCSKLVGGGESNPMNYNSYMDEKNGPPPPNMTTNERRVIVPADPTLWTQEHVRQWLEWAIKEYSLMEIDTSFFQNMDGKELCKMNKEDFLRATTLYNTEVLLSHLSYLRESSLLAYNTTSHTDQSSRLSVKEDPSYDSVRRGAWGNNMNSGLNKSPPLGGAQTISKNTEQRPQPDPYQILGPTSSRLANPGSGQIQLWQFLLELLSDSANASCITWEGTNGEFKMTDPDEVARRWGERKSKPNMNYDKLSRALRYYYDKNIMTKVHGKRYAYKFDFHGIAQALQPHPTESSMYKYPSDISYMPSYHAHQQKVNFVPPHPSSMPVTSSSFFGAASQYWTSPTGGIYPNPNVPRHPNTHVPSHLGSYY
In short: (§1)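 Human transcription factors carrying a GST fusion were produced in yeast, bound to glutathione beads, tagged with DNA barcodes and pooled together with a tag-only sample. Each pool was held with 200 nmole of a random double-stranded 16-mer DNA library in Tris/NaCl/DTT/glycerol buffer for 30 min at room temperature, then washed, crosslinked in 0.1% formaldehyde, proximity-ligated with BsaI/T4 ligase (1 h, 37 °C), PCR-amplified and sequenced on an Illumina NextSeq500. Binding signal is the read frequency of each hexamer for a given factor divided by its frequency in the tag-only sample.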

ELK1 = biological target: T2, ELK1 (Homo sapiens, UniProt P19419 1-428)
T2 sequence: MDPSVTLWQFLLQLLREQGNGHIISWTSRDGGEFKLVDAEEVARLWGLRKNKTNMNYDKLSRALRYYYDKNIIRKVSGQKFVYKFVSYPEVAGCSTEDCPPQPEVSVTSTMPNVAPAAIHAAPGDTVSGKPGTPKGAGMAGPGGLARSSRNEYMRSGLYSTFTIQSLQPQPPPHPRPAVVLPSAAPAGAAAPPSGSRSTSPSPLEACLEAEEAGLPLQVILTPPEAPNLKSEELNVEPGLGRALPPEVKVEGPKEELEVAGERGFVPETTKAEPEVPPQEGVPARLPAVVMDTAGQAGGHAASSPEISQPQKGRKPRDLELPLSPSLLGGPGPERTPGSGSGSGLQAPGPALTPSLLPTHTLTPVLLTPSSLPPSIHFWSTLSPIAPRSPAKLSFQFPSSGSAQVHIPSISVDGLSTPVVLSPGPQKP
In short: as §1

ERG = biological target: T3, ERG (Homo sapiens, UniProt P11308 1-479)
T3 sequence: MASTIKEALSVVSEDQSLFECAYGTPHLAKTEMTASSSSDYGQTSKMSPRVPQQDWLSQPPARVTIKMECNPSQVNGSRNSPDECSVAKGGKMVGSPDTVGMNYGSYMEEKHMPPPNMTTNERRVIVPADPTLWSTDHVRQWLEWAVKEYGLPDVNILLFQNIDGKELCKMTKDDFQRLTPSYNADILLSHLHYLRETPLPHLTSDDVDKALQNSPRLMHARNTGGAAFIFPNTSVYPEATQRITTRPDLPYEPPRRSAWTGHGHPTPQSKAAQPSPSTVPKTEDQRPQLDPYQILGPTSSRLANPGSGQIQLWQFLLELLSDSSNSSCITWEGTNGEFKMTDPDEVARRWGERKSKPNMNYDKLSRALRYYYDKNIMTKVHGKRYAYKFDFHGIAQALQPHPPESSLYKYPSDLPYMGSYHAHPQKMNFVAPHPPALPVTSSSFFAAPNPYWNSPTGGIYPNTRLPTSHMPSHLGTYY
In short: as §1

ELF1 = ELF1 (Homo sapiens, UniProt P32519 1-619)
Sequence of ELF1 (P32519 whole entry): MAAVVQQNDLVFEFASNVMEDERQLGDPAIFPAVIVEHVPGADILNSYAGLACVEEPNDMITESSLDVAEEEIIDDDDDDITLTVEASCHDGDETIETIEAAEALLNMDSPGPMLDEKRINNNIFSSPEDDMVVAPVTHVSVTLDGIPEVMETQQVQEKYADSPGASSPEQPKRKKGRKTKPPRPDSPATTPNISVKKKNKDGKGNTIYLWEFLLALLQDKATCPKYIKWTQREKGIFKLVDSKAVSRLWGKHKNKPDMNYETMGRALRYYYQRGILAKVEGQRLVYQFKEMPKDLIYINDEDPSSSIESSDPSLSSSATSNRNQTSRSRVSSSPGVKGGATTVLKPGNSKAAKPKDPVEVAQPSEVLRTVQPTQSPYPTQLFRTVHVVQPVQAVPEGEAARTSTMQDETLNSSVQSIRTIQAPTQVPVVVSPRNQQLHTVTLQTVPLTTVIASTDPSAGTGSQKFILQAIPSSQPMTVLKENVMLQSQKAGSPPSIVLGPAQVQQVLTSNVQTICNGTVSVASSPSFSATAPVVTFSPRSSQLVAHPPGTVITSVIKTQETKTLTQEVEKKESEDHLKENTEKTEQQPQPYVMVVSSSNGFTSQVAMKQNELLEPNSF
In short: as §1

SPI1 = SPI1 (Homo sapiens, UniProt P17947 1-270)
In short: as §1

SPIB = SPIB (Homo sapiens, UniProt Q01892 1-262)
Sequence of SPIB (Q01892 whole entry): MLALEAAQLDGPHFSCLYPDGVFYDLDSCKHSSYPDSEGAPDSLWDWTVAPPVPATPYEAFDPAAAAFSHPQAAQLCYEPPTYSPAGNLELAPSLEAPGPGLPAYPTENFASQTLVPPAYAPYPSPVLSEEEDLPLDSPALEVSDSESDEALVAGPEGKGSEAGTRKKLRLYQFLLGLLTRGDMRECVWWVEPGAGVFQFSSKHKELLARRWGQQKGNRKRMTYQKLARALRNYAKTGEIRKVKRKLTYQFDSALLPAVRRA
In short: as §1

ELK3 = biological target: T4, ELK3 (Homo sapiens, UniProt P41970 1-407)
T4 sequence: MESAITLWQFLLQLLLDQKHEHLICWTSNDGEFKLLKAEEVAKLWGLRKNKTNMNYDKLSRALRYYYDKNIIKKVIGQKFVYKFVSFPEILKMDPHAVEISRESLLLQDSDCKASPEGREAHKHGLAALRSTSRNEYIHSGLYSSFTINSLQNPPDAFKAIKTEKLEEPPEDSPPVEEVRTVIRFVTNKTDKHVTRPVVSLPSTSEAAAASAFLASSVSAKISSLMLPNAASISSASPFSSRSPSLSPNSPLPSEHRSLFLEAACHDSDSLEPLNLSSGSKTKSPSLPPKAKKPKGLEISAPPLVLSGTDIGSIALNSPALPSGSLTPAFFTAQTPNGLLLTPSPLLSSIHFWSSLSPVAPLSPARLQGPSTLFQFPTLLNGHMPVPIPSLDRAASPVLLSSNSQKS
In short: as §1

ETV5 = ETV5 (Homo sapiens, UniProt P41161 1-510)
Sequence of ETV5 (P41161 whole entry): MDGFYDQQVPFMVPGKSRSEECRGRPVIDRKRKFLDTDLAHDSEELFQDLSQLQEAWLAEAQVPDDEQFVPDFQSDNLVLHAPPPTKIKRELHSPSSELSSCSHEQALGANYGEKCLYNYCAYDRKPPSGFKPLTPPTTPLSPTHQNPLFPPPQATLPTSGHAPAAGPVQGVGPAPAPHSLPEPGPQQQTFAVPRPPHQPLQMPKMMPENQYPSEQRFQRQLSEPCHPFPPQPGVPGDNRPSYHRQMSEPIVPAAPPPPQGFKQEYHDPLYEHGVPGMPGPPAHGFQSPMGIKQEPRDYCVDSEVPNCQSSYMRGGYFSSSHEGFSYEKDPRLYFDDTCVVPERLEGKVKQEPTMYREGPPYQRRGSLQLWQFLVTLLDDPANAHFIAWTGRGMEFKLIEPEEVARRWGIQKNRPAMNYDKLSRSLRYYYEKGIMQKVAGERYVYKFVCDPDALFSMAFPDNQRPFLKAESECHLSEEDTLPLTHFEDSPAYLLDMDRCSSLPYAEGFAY
In short: as §1

SPIC = biological target: T5, SPIC (Homo sapiens, UniProt Q8N5J4 1-248)
T5 sequence: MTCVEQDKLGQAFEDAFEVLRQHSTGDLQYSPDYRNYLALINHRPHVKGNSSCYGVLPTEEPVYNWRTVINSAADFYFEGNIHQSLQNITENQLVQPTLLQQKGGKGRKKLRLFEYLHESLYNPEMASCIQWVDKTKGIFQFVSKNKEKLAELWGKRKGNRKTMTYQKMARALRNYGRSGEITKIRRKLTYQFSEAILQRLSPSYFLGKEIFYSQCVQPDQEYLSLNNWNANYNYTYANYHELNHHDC
In short: as §1

ERF = biological target: T6, ERF (Homo sapiens, UniProt P50548 1-548)
T6 sequence: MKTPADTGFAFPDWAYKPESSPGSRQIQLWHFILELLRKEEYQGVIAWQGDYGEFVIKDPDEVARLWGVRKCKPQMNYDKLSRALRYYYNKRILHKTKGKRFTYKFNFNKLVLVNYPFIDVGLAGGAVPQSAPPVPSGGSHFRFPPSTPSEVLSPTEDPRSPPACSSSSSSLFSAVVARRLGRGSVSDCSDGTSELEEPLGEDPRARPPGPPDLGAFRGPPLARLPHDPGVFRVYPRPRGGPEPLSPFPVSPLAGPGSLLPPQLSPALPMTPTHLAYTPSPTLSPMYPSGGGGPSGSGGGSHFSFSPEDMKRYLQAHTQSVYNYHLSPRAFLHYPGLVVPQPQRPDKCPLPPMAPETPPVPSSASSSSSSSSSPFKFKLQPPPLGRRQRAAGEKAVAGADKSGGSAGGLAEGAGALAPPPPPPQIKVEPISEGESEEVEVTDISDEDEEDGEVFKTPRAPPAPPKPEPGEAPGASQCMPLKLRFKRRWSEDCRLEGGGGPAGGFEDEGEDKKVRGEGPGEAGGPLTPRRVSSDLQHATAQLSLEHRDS
In short: as §1

ETV3L = biological target: T7, ETV3L (Homo sapiens, UniProt Q6ZN32 1-361)
T7 sequence: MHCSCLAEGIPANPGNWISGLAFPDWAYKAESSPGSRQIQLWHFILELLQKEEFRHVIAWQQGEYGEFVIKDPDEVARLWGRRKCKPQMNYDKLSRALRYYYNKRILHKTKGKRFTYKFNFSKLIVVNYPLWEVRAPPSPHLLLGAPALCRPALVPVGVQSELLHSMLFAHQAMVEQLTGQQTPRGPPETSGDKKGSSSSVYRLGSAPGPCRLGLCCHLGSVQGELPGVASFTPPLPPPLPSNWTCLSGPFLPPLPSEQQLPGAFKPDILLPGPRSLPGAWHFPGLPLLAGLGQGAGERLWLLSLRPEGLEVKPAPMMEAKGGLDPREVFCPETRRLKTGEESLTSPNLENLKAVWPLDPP
In short: as §1

ETS2 = biological target: T8, ETS2 (Homo sapiens, UniProt P15036 1-469)
T8 sequence: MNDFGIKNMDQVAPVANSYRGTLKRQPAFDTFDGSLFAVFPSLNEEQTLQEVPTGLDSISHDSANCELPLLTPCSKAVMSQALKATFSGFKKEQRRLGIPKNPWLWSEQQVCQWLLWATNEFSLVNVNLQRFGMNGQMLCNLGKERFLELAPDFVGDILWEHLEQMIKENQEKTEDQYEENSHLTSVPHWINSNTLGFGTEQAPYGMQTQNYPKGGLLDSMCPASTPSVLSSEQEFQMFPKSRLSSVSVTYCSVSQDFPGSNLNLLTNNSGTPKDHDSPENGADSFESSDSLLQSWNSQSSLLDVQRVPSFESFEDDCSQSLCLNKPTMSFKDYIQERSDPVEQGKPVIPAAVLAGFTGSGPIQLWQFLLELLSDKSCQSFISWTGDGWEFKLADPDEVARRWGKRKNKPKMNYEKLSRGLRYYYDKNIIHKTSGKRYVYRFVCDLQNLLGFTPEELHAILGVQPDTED
In short: as §1

ETV3 = biological target: T9, ETV3 (Homo sapiens, UniProt P41162-2 1-143)
T9 sequence: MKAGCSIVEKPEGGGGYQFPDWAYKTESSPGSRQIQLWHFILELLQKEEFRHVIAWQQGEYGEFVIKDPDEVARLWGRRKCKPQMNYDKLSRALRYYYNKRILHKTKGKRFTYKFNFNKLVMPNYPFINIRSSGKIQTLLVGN
In short: as §1

EHF = biological target: T10, EHF (Homo sapiens, UniProt Q9NZC4 1-300)
T10 sequence: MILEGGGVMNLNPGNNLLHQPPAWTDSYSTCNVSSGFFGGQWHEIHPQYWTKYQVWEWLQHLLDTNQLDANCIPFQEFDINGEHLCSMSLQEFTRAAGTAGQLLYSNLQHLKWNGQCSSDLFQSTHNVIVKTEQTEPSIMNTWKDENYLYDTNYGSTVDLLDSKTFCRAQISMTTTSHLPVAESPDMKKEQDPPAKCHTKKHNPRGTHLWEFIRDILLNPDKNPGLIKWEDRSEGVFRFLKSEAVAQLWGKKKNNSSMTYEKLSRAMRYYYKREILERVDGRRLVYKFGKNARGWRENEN
In short: as §1

FEV = biological target: T11, FEV (Homo sapiens, UniProt Q99581 1-238)
T11 sequence: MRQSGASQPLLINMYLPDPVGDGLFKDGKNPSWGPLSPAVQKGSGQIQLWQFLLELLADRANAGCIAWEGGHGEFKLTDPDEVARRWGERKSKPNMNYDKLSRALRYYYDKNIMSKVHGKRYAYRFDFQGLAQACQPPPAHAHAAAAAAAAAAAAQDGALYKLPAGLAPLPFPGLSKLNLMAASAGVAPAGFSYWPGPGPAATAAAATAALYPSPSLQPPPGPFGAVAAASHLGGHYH
In short: as §1

ELF4 = ELF4 (Homo sapiens, UniProt Q99607 1-663)
Sequence of ELF4 (Q99607 whole entry): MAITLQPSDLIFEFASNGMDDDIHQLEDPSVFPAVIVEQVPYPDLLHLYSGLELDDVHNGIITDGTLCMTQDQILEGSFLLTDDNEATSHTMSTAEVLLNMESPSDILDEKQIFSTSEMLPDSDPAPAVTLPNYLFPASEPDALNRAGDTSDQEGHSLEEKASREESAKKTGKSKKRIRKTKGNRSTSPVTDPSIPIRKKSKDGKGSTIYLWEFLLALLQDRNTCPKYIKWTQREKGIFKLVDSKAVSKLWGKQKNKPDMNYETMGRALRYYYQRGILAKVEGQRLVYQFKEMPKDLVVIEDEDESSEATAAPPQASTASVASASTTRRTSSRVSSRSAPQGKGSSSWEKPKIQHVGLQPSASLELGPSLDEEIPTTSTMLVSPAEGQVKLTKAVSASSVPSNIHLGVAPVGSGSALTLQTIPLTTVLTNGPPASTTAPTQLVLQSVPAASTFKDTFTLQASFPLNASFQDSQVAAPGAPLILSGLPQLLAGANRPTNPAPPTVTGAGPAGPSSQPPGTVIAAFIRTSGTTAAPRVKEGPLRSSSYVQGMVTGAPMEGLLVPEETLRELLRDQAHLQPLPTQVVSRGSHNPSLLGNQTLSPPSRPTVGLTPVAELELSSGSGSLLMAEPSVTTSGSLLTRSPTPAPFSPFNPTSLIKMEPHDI
In short: as §1

ETV1 = ETV1 (Homo sapiens, UniProt P50549 1-477)
Sequence of ETV1 (P50549 whole entry): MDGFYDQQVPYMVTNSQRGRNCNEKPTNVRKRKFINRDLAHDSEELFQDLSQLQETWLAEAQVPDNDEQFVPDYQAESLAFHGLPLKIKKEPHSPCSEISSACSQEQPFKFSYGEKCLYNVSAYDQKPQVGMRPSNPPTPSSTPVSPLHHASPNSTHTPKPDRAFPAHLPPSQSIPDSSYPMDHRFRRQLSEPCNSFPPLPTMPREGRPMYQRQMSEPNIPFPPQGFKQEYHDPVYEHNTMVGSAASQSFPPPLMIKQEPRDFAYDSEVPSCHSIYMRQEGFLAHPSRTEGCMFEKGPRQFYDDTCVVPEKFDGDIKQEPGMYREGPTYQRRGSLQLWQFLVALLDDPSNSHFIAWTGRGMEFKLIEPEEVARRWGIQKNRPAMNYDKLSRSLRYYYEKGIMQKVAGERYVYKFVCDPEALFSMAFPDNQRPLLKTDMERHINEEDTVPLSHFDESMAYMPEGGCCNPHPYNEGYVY
In short: as §1

ETV6 = ETV6 (Homo sapiens, UniProt P41212 1-452)
Sequence of ETV6 (P41212 whole entry): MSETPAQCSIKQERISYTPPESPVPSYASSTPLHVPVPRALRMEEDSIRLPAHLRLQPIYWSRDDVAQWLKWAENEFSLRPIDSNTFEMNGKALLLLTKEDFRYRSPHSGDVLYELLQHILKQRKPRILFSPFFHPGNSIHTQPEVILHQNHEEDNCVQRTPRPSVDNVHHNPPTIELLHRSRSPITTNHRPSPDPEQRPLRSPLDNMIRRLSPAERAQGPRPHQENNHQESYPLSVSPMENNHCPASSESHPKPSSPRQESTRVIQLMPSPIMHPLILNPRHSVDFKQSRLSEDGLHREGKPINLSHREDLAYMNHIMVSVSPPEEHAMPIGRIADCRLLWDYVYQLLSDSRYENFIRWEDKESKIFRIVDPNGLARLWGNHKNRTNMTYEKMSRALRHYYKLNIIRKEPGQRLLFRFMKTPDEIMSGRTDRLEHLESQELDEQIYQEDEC
In short: as §1

| Sequence | binding signal (FLI1) | binding signal (ELK1) | binding signal (ERG) | binding signal (ELF1) | binding signal (SPI1) | binding signal (SPIB) | binding signal (ELK3) | binding signal (ETV5) | binding signal (SPIC) | binding signal (ERF) | binding signal (ETV3L) | binding signal (ETS2) | binding signal (ETV3) | binding signal (EHF) | binding signal (FEV) | binding signal (ELF4) | binding signal (ETV1) | binding signal (ETV6) |
| --- | --- | --- | --- | --- | --- | --- | --- | --- | --- | --- | --- | --- | --- | --- | --- | --- | --- | --- |
| GTTGCG | 1 fold enrichment (6-mer frequency, TF over GST control) | 1.04 fold enrichment (6-mer frequency, TF over GST control) | 1.09 fold enrichment (6-mer frequency, TF over GST control) | 1.02 fold enrichment (6-mer frequency, TF over GST control) | 1.02 fold enrichment (6-mer frequency, TF over GST control) | 1.15 fold enrichment (6-mer frequency, TF over GST control) | 1.01 fold enrichment (6-mer frequency, TF over GST control) | 1.07 fold enrichment (6-mer frequency, TF over GST control) | 1.23 fold enrichment (6-mer frequency, TF over GST control) | 1.14 fold enrichment (6-mer frequency, TF over GST control) | 1.06 fold enrichment (6-mer frequency, TF over GST control) | 1.07 fold enrichment (6-mer frequency, TF over GST control) | 1.07 fold enrichment (6-mer frequency, TF over GST control) | – | – | – | – | – |
| AGTGAC | 1.07 fold enrichment (6-mer frequency, TF over GST control) | 1 fold enrichment (6-mer frequency, TF over GST control) | 1.1 fold enrichment (6-mer frequency, TF over GST control) | – | 1.33 fold enrichment (6-mer frequency, TF over GST control) | 1.04 fold enrichment (6-mer frequency, TF over GST control) | – | 1.05 fold enrichment (6-mer frequency, TF over GST control) | 1.04 fold enrichment (6-mer frequency, TF over GST control) | – | 1.1 fold enrichment (6-mer frequency, TF over GST control) | – | 1.1 fold enrichment (6-mer frequency, TF over GST control) | 1.08 fold enrichment (6-mer frequency, TF over GST control) | 1.11 fold enrichment (6-mer frequency, TF over GST control) | 1.05 fold enrichment (6-mer frequency, TF over GST control) | 1.03 fold enrichment (6-mer frequency, TF over GST control) | 1.11 fold enrichment (6-mer frequency, TF over GST control) |
